# Measurements: the supplement of paper PMC10849652
# Of roughly 7,900 targets only a part is listed; those with a hit were picked by preference. About 0.6% of all pairs of compound and target were hits. Values without a mark were called inactive.
# What was measured:
# Assay in all cases: log2 fold change, soluble protein after heating vs DMSO (PISA); higher = thermal stabilisation; K562 cells, 10 uM, 30 min; active = over 0.2 and 3.5 SD of the protein, either way, in both replicates (recomputed)
# [1] = compound: CC1=C(C=C(C=C1)NC(=O)C2=CC(=CC=C2)C(C)(C)C#N)NC3=CC4=C(C=C3)N=CN(C4=O)C
# In short: (§1)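 Quantification of soluble protein used TMTpro 16plex LC-MS/MS, with channel sums equalised. Samples were the supernatant after 21,000xg for 90 min of pooled aliquots from K562 cells (2×10^6 cells/mL) treated with 10 μM compound for 30 min, heated for 3 min over 48°C-58°C, and extracted in PBS with 0.5% NP-40 at 4°C. Values, from duplicates, describe thermal stability against control samples on a log2 fold-change scale.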
# [2] = compound: CC1=C(C=C(C=C1)NC(=O)C2=CC(=CC=C2)N(C)C)NC(=O)C3=CC=C(C=C3)O
# In short: as §1
# [3] = compound: CC1=NC(=CC=C1)C2=C(N=C(N2)C(C)(C)C)C3=CC4=NC=CN=C4C=C3
# In short: as §1
# Nexturastat A = compound: CCCCN(Cc1ccc(C(=O)NO)cc1)C(=O)Nc1ccccc1 [Nexturastat A]
# In short: as §1
# vemurafenib = compound: CCCS(=O)(=O)Nc1ccc(F)c(C(=O)c2c[nH]c3ncc(-c4ccc(Cl)cc4)cc23)c1F [vemurafenib]
# In short: as §1
# givinostat = compound: CCN(CC)Cc1ccc2cc(COC(=O)Nc3ccc(C(=O)NO)cc3)ccc2c1 [givinostat]
# In short: as §1
# [4] = compound: CC1=CC=C(C=C1)SC2=C3C=C(SC3=CN=C2)C(=O)N
# In short: as §1
# [5] = compound: CCCS(=O)(=O)Nc1ccc(F)c(C(=O)c2c[nH]c3ncc(Cl)cc23)c1F
# In short: as §1
# [6] = compound: CCCc1cc(C)[nH]c(=O)c1CNC(=O)c1cc(-c2ccnc(N3CCN(C)CC3)c2)cc2c1cnn2C(C)C
# In short: as §1
# barasertib = compound: CCN(CCCOc1ccc2c(Nc3cc(CC(=O)Nc4cccc(F)c4)[nH]n3)ncnc2c1)CCOP(=O)(O)O [barasertib]
# In short: as §1
# UniProt Q92585, sequence (Q92585 whole entry, looked up): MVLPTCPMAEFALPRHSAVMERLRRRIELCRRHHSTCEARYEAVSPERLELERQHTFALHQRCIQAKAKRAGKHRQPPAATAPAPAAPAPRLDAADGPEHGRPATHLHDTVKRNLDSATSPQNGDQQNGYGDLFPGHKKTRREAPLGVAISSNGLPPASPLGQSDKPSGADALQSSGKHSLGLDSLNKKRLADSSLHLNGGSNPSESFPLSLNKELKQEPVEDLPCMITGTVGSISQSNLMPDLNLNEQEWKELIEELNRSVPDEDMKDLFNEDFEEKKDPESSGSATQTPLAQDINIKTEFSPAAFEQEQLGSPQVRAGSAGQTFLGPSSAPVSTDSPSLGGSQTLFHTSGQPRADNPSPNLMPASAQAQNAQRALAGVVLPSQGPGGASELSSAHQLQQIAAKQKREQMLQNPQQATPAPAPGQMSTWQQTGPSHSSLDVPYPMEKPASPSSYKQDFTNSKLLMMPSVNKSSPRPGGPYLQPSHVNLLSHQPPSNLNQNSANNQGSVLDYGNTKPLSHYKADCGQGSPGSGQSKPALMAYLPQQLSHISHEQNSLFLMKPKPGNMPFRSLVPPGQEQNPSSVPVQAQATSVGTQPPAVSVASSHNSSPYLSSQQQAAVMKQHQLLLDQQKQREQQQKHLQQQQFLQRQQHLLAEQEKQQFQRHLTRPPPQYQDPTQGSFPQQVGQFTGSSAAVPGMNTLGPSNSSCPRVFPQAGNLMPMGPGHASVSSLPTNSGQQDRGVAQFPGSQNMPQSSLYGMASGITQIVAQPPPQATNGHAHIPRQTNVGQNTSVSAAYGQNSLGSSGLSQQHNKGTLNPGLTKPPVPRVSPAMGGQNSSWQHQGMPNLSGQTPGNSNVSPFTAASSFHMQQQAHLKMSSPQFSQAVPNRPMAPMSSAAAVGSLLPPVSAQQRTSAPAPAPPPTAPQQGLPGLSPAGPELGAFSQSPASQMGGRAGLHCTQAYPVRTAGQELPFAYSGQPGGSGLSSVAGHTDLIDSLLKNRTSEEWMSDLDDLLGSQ
# UniProt Q6P9B9, sequence (Q6P9B9 whole entry, looked up): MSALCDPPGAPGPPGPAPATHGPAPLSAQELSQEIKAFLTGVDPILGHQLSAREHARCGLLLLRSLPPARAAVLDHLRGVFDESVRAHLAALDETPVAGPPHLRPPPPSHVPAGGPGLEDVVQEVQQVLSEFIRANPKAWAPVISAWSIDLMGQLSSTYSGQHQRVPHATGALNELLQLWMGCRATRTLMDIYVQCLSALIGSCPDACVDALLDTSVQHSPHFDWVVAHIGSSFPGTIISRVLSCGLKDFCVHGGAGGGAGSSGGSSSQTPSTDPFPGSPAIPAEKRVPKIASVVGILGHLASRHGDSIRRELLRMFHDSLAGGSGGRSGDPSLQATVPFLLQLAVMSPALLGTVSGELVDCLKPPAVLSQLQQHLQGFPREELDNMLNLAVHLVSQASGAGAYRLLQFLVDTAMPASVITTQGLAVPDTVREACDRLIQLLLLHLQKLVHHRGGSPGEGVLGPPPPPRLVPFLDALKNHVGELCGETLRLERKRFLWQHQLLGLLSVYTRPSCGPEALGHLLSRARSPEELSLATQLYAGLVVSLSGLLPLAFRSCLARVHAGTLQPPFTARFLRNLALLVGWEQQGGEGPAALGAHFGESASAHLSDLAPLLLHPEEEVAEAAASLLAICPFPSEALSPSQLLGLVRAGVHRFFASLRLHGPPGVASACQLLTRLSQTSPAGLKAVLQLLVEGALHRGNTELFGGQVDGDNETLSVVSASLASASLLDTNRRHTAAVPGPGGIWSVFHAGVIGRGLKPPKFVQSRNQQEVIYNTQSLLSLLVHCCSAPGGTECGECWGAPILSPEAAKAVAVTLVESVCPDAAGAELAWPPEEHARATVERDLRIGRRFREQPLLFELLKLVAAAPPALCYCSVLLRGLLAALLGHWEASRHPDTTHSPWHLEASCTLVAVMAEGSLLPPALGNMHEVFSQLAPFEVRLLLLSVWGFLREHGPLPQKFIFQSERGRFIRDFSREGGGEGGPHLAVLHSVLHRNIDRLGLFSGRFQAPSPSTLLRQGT
# UniProt Q8NC54, sequence (Q8NC54 whole entry, looked up): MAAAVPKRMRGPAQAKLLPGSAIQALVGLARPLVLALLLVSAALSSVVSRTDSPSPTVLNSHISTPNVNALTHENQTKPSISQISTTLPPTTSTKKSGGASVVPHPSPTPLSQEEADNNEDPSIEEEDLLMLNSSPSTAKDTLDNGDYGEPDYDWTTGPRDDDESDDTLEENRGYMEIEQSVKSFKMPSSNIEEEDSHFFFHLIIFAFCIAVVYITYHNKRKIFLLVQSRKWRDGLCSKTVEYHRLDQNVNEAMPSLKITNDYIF
# UniProt Q9UI26, sequence (Q9UI26 whole entry, looked up): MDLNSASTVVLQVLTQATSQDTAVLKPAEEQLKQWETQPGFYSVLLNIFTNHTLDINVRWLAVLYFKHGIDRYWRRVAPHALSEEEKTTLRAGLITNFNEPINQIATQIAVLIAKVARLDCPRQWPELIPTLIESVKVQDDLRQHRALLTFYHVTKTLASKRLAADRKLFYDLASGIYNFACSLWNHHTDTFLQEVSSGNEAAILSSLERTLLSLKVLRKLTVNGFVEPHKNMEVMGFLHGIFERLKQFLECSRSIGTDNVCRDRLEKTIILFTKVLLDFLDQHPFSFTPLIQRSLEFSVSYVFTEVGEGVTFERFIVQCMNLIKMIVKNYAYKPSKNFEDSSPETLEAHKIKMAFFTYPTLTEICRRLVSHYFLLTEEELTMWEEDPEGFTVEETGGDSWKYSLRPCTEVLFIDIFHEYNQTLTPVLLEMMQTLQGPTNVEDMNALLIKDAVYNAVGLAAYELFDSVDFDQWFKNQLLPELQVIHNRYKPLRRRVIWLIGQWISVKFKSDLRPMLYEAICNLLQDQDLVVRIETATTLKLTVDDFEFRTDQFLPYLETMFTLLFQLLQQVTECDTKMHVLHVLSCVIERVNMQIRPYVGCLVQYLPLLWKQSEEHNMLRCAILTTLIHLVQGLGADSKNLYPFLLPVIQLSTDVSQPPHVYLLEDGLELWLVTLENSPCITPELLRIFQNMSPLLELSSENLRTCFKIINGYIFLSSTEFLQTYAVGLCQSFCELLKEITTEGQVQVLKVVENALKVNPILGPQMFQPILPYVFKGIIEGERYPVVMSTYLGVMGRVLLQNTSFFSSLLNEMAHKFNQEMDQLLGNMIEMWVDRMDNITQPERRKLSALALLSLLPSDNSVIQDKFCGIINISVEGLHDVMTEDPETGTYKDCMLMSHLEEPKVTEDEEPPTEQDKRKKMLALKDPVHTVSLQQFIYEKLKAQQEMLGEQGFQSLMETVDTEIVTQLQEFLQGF
# UniProt Q9P244, sequence (Q9P244 whole entry, looked up): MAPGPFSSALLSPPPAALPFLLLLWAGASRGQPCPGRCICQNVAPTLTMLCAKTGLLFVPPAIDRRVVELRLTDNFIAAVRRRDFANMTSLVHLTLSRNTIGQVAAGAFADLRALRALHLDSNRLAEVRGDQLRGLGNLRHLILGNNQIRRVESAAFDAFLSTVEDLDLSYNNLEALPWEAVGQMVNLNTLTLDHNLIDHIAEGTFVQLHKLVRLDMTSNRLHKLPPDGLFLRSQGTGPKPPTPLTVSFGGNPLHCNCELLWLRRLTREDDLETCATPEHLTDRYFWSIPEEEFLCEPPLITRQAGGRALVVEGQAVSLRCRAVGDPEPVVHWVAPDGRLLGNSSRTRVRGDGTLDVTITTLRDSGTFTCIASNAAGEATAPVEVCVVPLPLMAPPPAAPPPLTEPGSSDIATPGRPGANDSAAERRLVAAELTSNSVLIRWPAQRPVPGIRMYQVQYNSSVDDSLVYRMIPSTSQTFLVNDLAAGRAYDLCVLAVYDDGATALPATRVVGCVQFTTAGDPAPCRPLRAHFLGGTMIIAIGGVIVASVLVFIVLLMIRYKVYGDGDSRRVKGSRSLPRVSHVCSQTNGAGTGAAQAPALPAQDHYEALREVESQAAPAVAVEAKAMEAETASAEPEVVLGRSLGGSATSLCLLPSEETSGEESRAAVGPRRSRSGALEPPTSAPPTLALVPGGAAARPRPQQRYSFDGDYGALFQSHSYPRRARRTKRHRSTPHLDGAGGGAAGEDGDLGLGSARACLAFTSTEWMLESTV
# UniProt O14733, sequence (O14733 whole entry, looked up): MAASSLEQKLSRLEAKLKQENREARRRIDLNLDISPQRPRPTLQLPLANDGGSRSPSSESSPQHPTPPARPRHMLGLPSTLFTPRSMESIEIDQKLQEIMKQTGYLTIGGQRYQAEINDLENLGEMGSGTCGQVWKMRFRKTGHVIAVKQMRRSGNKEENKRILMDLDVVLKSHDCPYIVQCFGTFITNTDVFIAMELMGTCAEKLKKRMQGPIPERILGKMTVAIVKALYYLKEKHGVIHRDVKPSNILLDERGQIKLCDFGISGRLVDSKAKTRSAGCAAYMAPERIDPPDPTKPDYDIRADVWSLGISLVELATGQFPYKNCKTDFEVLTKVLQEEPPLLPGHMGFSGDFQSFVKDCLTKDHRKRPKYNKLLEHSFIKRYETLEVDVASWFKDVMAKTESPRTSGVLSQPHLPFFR
# UniProt Q9NQX7, sequence (Q9NQX7 whole entry, looked up): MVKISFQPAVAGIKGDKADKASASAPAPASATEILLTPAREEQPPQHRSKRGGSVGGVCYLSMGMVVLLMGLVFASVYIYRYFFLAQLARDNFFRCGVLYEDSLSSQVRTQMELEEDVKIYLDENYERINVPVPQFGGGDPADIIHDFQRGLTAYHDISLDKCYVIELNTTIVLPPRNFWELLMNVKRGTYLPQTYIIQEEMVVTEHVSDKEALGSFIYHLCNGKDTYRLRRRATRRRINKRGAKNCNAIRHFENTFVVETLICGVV
# UniProt O43513, sequence (O43513 whole entry, looked up): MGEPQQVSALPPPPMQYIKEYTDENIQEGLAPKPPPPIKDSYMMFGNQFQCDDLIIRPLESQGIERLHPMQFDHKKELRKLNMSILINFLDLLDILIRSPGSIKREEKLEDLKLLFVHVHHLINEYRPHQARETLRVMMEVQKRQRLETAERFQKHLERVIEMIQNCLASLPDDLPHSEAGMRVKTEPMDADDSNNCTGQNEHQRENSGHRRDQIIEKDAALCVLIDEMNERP
Target,log2 fold change [1],log2 fold change [2],log2 fold change [3],log2 fold change (Nexturastat A),log2 fold change (vemurafenib),log2 fold change (givinostat),log2 fold change [4],log2 fold change [5],log2 fold change [6],log2 fold change (barasertib)
MAML1 (UniProt Q92585),-0.05,-0.035,0.199,0.039,0.038,0.299,–,–,–,–
INTS5 (UniProt Q6P9B9),0.091,-0.061,0.042,0.01,0.087,0.038,0.026,0.074,0.122,0.015
MAPK14 isoform 2 (UniProt Q16539),1.9 (active),0.649,0.036,0.064,0.095,0.107,0.024,0.219,0.026,-0.005
MAP4K4 isoform 3 (UniProt O95819),-0.166,0.013,0.012,0.033,-0.007,0.017,0.022,0.028,-0.02,-0.012
LENG8 (UniProt Q96PV6),0.112,-0.201,0.009,-0.139,0.146,0.09,–,–,0.066,0.173
LRFN1 (UniProt Q9P244),0.052,0.076,-0.101,0.241,-0.031,-0.025,0.02,0.054,–,0.037
IGFBP3 isoform 2 (UniProt P17936),-0.187,–,0.205,0.204,0.031,–,0.1,0.076,–,–
IPO11 isoform 2 (UniProt Q9UI26),0.028,0.004,0.047,-0.002,0.052,-0.031,0.024,0.082,-0.031,0.014
LUM (UniProt P51884),-0.011,0.403,0.061,-0.008,0.069,-0.108,0.042,-0.266,–,–
MARK2 (UniProt E9PC69),-0.011,-0.018,0.06,0.025,-0.005,0.132,0.094,-0.034,–,0.034
KCT2 (UniProt Q8NC54),0.104,0.007,0.017,-0.102,-0.013,-0.108,0.006,-0.011,-0.008,-0.025
MASTL (UniProt Q96GX5),0.032,0.187,-0.056,-0.149,-0.028,-0.038,–,–,-0.032,-0.013
LMBRD1 (UniProt Q9NUN5),0.073,0.02,–,-0.034,-0.101,0.05,0.023,-0.057,-0.077,-0.039
MED7 (UniProt O43513),0.049,-0.023,0.015,0.212,-0.021,-0.008,-0.009,-0.093,–,-0.149
MAGI1 (UniProt Q96QZ7),0.041,0.041,-0.023,0.074,0.018,-0.013,-0.027,-0.009,-0.026,-0.008
KLHL18 (UniProt O94889),-0.068,-0.009,–,-0.099,-0.05,-0.049,0.003,-0.051,0.06,0.11

Target,log2 fold change [1],log2 fold change [2],log2 fold change [3],log2 fold change (Nexturastat A),log2 fold change (vemurafenib),log2 fold change (givinostat),log2 fold change [4],log2 fold change [5],log2 fold change [6],log2 fold change (barasertib)
LRBA (UniProt P50851),-0.011,0,0.001,-0.046,0.01,0.008,-0.011,0.031,-0.025,0.038
MED12 isoform 2 (UniProt Q93074),0.034,-0.202,-0.09,0.012,–,0.106,-0.015,0.071,0.023,-0.135
ITGA2B (UniProt P08514),-0.071,0.064,-0.052,0.121,-0.105,0.09,-0.058,0.134,–,–
IP6K1 (UniProt Q92551),0.443,0.022,–,0.232,–,-0.008,–,-0.015,0.068,0.259
MED22 (UniProt Q15528),-0.023,0.034,0.015,-0.033,0.043,0.117,–,–,0.014,0.028
ITM2C (UniProt Q9NQX7),0.096,0.004,–,0.084,0.006,0.09,0.187,-0.014,–,0.057
MAP2K7 isoform 4 (UniProt O14733),-0.068,0.003,0.009,-0.031,-0.01,-0.019,-0.008,0.009,-0.026,0.016
IL10RB (UniProt Q08334),0.19,–,-0.17,0.082,-0.004,0.088,-0.012,0.018,–,0.063
MAP3K20 isoform 2 (UniProt Q9NYL2),-0.375 (active),–,0.295,0.16,–,0.003,-0.038,0.044,-0.017,–
MAPKAPK2 (UniProt P49137),0.077,0.082,0.019,-0.047,0.074,0.026,-0.008,0.045,0.038,-0.001
MAPK14 (UniProt Q16539),1.62 (active),0.615,0.022,–,0.059,0.03,0.111,0.339,0.002,-0.029
IKZF1 isoform 2 (UniProt Q13422),0.141,-0.068,–,–,0.095,-0.135,–,–,-0.002,-0.08
KMT2C isoform 3 (UniProt Q8NEZ4),-0.053,-0.07,–,-0.046,-0.103,0.011,–,–,-0.033,-0.003
MCM10 (UniProt Q7L590),0.209,–,0.155,0.028,-0.016,-0.065,0.166,0.217,-0.037,-0.012
MED25 isoform 3 (UniProt Q71SY5),-0.033,0.022,-0.014,–,0.141,0.105,-0.012,0.05,-0.083,0.019
